These results are taken from PubChem BioAssay AID1376 (SRMLSC, 2008).

About 530 (0.24%) of roughly 220,000 compounds were called active. The entries come from a sample that favours actives as a whole. Entries with a potency or affinity are not part of this list. Unmarked numbers belong to inactive results. No stated cut-off is given here; in the data, active means inhibition above about 13%; inconclusive means no clear call, values can overlap the other calls; inactive means below that.

Chain of Bifunctional protein GlmU (Mycobacterium tuberculosis (strain ATCC 25618 / H37Rv)) (P9WMN3 whole entry, looked up): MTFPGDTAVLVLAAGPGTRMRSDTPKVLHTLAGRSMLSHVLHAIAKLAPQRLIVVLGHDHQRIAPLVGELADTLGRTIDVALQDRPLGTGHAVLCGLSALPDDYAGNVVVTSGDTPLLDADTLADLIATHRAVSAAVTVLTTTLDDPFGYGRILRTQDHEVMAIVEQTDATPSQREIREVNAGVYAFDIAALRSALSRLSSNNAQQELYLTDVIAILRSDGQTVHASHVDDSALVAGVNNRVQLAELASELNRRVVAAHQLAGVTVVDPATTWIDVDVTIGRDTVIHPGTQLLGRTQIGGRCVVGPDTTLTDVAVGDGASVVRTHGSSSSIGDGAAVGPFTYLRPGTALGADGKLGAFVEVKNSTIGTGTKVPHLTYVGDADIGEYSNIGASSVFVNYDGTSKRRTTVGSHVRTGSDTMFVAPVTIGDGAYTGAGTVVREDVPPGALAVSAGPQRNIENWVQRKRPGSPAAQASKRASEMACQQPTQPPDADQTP

This test has as its target Bifunctional protein GlmU (Mycobacterium tuberculosis (strain ATCC 25618 / H37Rv)) (UniProt P9WMN3). In words: inhibition of mycobacterial GlmU enzyme – biochemical, glucosamine-1-phosphate acetyltransferase (AID 1376).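 Further: 0% = complete reaction with vehicle and 100% = reaction without substrate.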 The settings on record: M. tuberculosis GlmU acetyltransferase enzyme assay; hits give high values;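 tested at 30 µM in the primary screen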.
A word on the inhibition: it is the drop in the measured response relative to a control, in per cent. Take `O=c1[nH]c(=O)n(-c2cccc3ccccc23)c(O)c1/C=N/N1CCCCC1c1cccnc1` (stereo not drawn): the inhibition was -5.46%.

Regarding `O=C(OCC(=O)N1CCN(C(=O)c2ccco2)CC1)c1ccccc1C(=O)c1ccccc1`, the inhibition is 0.58%.

`CC(C)(CN1CCN(c2ccccc2)CC1)NS(=O)(=O)c1ccccc1`: the inhibition is -4.3%. In the case of `COC(=O)CCN(C(=O)c1ccc([N+](=O)[O-])cc1)c1ccccn1`, the inhibition was 13.6% (active). On to `S=c1[nH]nc(COc2ccc3ccccc3c2)o1`, for which the inhibition was 3.96%. With `O=C(COC(=O)c1c[nH]c(=O)[nH]c1=O)NCc1ccccc1` the figure was 13.3% (active); with `CC(OC(=O)c1cccs1)C(=O)NCc1cccs1` (stereo not drawn), -4.58%; with `CC12CCC(C(=O)NCc3ccccc3)(OC1=O)C2(C)C` (stereo not drawn), 1.44%. Regarding `COc1ccc(C2CC(=O)c3cc(OC)c(OC)cc32)cc1OC` (stereo not drawn), the inhibition was -0.52%. With `CC(=O)c1ccc(NC(=O)CSc2nnc(-c3ccco3)c(-c3ccco3)n2)cc1` the figure was 9.28%; with `CCn1c(CSc2nc3ccccc3s2)nnc1SCC(=O)c1ccc(O)c(O)c1`, 5.09%; with `c1ccc(CSc2ccc(-c3cccnc3)nn2)cc1`, -0.08%. In the case of `CS(=O)(=O)N(CC(=O)Nc1cccc(F)c1)c1cccc([N+](=O)[O-])c1`, the inhibition was 2.56%. With `O=C(c1ccc2c(c1)OCCO2)N1CCN(c2ccc([N+](=O)[O-])cc2)CC1` the figure was -4.31%; with `COc1ccc(/C=C/C(=O)Nc2nnc(C(C)C)s2)cc1OC`, 4.06%. On to `COc1ccc(-c2c3c(=O)n(C)c(=O)n(C)c3cn2-c2cccc(OC)c2)cc1`, for which the inhibition was 14% (active). `Cc1ccc(C(c2c(O)nc3n(c2=O)CCS3)c2c(O)nc3n(c2=O)CCS3)cc1`: the inhibition is -1.5%. The same measure for `O=c1cc[nH]c2c(Cl)cccc12`: 17.7% (active).

For the compound `Cc1cc(Br)ccc1SCC(=O)OCC(=O)Nc1ncc(C(F)(F)F)cc1Cl`, the inhibition is 1.65%. For `Nc1cc(C(=O)O)ccc1Nc1ccccc1`, the inhibition was -4.84%.

Take `O=C(OCC(=O)c1ccc[nH]1)c1ccc(S(=O)(=O)N2CCCCCC2)cc1`: the inhibition was -6.95%. The same measure for `COc1ccccc1NS(=O)(=O)c1cc(NC(=O)c2sccc2C)ccc1N1CCCC1`: 0.4%.

Turning to `COc1ccc(N2C(=O)CC(N(C)CCc3ccc(OC)c(OC)c3)C2=O)cc1` (stereo not drawn), the inhibition is -4.91%. On to `CCOC(=O)/C(=N/Nc1ccccc1OC)N1CCCc2ccccc21`, for which the inhibition is 3.21%.

For `Cc1ccc(OCC(=O)Nc2ccc3c(c2)OCO3)c(C)c1`, the inhibition is 7.84%.

Take `CC(C)(C)C(=O)n1nc(-c2ccccc2)oc1=O`: the inhibition was -3.45%.

On to `CCCCn1c(SCC(=O)NCc2ccco2)nc2ccc(N3CCOCC3)cc2c1=O`, for which the inhibition is 5.76%.

`O=[N+]([O-])c1cccnc1N1CCOCC1`: the inhibition was 1.56%. The same measure for `COc1ccc(C(=O)C2CCCN(C(=O)Cc3c(C)noc3C)C2)cc1OC` (stereo not drawn): -6.51%; for `Cn1cccc1CC(=O)N/N=C/c1cccc([N+](=O)[O-])c1`: -5.88%. The same measure for `S=c1[nH]nc(-c2ccncc2)n1/N=C/C=C/c1ccco1`: 13.6% (active); for `COc1ccc(C(c2c(O)nc[nH]c2=O)c2c(O)nc[nH]c2=O)cc1`: 0.27%. Regarding `COc1ccc(NC(=O)Nc2ccccn2)cc1OC`, the inhibition is 5.35%. On to `Cc1ccc(S(=O)(=O)C(C#N)c2nc3ccccc3nc2OCCO)cc1` (stereo not drawn), for which the inhibition was 2.66%. With `O=C(NC1(C(F)(F)F)NC(=O)N(c2ccc(F)cc2)C1=O)c1cccs1` (stereo not drawn) the figure was -0.58%; with `O=c1[nH][nH]cc1C=Nc1ccccc1O`, -0.91%. As to `CC(C)S(=O)(=O)c1nsc2nc(=O)c(/C=C3\C=Nc4ccccc43)c(N)n12`, the inhibition was 14.9% (active). Regarding `Cc1ccc(N=c2ssnc2Cl)cc1`, the inhibition was 17.6%.

`Clc1ccc(Cn2nc(-c3ccccc3)nc2-c2ccccc2)cc1`: the inhibition is 7.14%. The same measure for `CCCc1c(C)c(C#N)c2nc3ccccc3n2c1NCCCN1CCOCC1`: 11.7%; for `Cn1cc(/C=N/NC(=O)c2ccc(C#N)cc2F)c2ccccc21`: 1.51%.

`CC(C)C1Nc2ccc(C(=O)O)cc2C2C=CCC21` (stereo not drawn): the inhibition is 5.77%. As to `CCn1c2ccc(Cl)cc2c2nc3ccccc3nc21`, the inhibition is 2.14%. With `CSc1cccc(NC(=O)C2CCCN2S(=O)(=O)c2ccc(Br)s2)c1` (stereo not drawn) the figure was 7.56%. With `COc1ccc(C2C=C(c3ccc(Br)s3)Nc3ncnn32)cc1OC` (stereo not drawn) the figure was 14.2% (active); with `c1ccc2oc(NC3=NCN(C4CCCCC4)CN3)nc2c1`, 0.06%; with `O=C(Nc1ccc(F)cc1F)N1CCN(c2ncccn2)CC1`, 1.49%. On to `C=CC1CN2CCC1CC2c1[nH]c2ccccc2c1CCO` (stereo not drawn), for which the inhibition is -1.33%. With `Cc1ccc(CCNC(=O)CCS(=O)(=O)c2ccc(Br)cc2)cc1` the figure was -0.29%; with `Cc1cc(N)n(-c2ccc3ccccc3c2)n1`, 0.94%; with `CN(C)c1ccc(-c2nc3ccccc3n2C)cc1`, 3.52%.

As to `O=C1NC(=O)/C(=C/c2ccc(O)cc2)S1`, the inhibition was 2.35%. In the case of `CC(=O)n1cc(/C=N/NC(N)=S)c2ccccc21`, the inhibition is -6.26%. The same measure for `CC1=CC(C)(C)N2C(=O)C3(C(C#N)=C(N)OC4=C3C(=O)CCC4)c3c(C)c(C)cc1c32` (stereo not drawn): 0.73%.

In the case of `CCCCCOc1ccc(C(=O)N(Cc2ccco2)C2CCS(=O)(=O)C2)cc1` (stereo not drawn), the inhibition is 2.23%.

Consider `CCN(CC)c1ccc(C=C2C(=O)OC3(CCCC3)OC2=O)cc1`, for which the inhibition was -0.14%. The same measure for `COc1cccc(/C=N\n2c(C)nnc2C)c1OC`: 8.8%. On to `Nc1nc2n(n1)C(c1ccc(F)cc1)CC(c1ccc(F)cc1)N2` (stereo not drawn), for which the inhibition is -1.02%. In the case of `COc1ccc(O)c(/C=N/NC(=S)Nc2cccc(S(=O)(=O)N(C)C)c2)c1`, the inhibition was -8.22%. The same measure for `COC1=CC(=O)C(O)=C(CCCCCCC/C=C/CCCCCCCC2=C(O)C(=O)C=C(OC)C2=O)C1=O`: 14.3% (active). Regarding `CCC(Oc1ccccc1)C(=O)NCc1ccc(S(N)(=O)=O)cc1` (stereo not drawn), the inhibition was 1.79%. The same measure for `CN(C)S(=O)(=O)c1ccc(=S)[nH]c1`: 1.27%. Consider `Cc1cccc(OCCNC(=O)c2ncn[nH]2)c1`, for which the inhibition was 1.93%. Take `O=C(CSc1nc2ccccc2n1CCc1ccccc1)N1CCOCC1`: the inhibition was -3.44%. As to `COc1ccccc1C1=NN(C2=NN=C(N)Cc3ncnn32)C(O)(C(F)(F)F)C1` (stereo not drawn), the inhibition was -7.53%. Consider `O=C(CN(Cc1cccs1)C(=O)CNS(=O)(=O)c1ccc(F)cc1)NCC1CCCO1` (stereo not drawn), for which the inhibition is 3.23%.

With `Cc1c(Cl)cccc1NS(=O)(=O)c1ccc2c(c1)C1C=CCC1C(c1ccc(C(=O)O)cc1)N2` (stereo not drawn), the inhibition was 23.6% (active). The same measure for `Cc1ccc(-n2nc3c(c2NC(=O)c2c(-c4ccccc4Cl)noc2C)CSC3)cc1`: 4.33%; for `CCOC(=O)C1=C(C)Nc2nc3ccccc3n2C1c1ccc(O)cc1` (stereo not drawn): 6.95%. Consider `Cc1ccccc1NS(=O)(=O)c1ccc2[nH]cc(C(=O)N(C)Cc3ccco3)c(=O)c2c1`, for which the inhibition was 29.4% (active).

For the compound `O=C(/C(=N/N=C/c1ccc(O)c(O)c1O)c1ccccc1)c1ccccc1`, the inhibition is 7.49%. The same measure for `Cc1cccc(-n2c(-c3ccoc3C)n[nH]c2=S)c1`: 11.9%; for `COc1ccc(/C=N/NC(=O)c2ccc(Cl)c(S(N)(=O)=O)c2)cc1OCC(N)=O`: 2.57%. Turning to `CN/N=C(\Cc1nc2ccccc2[nH]1)c1ccc([N+](=O)[O-])cc1`, the inhibition is 2.32%. The same measure for `COc1ccc(C(=O)NC2(C(F)(F)F)C(=O)Nc3c2c(=O)[nH]c(=O)n3CCc2ccc(OC)c(OC)c2)cc1` (stereo not drawn): -0.41%; for `Cc1ccc(CN2C(=O)N/C(=C\c3cccn3-c3cccc(C(=O)O)c3)C2=O)cc1`: 7.01%; for `N#Cc1c(-n2cccc2)cccc1-n1cccc1`: 9.31%. On to `Cc1ccc2c(C(=O)CN3CCOCC3)c(C)[nH]c2c1`, for which the inhibition is 2.67%.

Regarding `Cc1ccc(N/C=C(/C#N)c2ccsc2)cc1`, the inhibition is 1.11%. The same measure for `CCOC(=O)C1(C)C=C(Nc2ccc(C)cc2)C(=O)N1c1ccc(C)cc1` (stereo not drawn): -2.18%. As for `N#Cc1ccccc1OCC(=O)C1CC1`, the inhibition is 5.73%. The same measure for `COC(C[C@@H]1O[C@@H]1C(=O)[C@H](C)OCc1ccccc1)OC`: -0.47%. In the case of `CCCNC(=O)c1ccc(Cn2cc(C(F)(F)F)ccc2=O)cc1`, the inhibition was 0.72%. As for `CS(=O)(=O)N1CCC(C(=O)N2CCN(Cc3ccccc3)CC2)CC1`, the inhibition is 0.44%.

Consider `O=C(O)C(Cc1cc(Cl)ccc1Cl)Sc1nc2ccccc2[nH]1` (stereo not drawn), for which the inhibition was -6.33%.

As for `CCc1c(C)sc(NC(=O)c2ccco2)c1C(=O)N1CCCCC1`, the inhibition was 0.95%.

Turning to `COc1ccc(C(=O)NC(Oc2ccccc2)C(Cl)(Cl)Cl)cc1` (stereo not drawn), the inhibition was 46.8% (active). With `CNS(=O)(=O)c1cccc(C(=O)OCC(=O)Nc2ccc(N3CCCCC3)cc2)c1` the figure was -3.94%; with `CC(=O)Nc1cccc(NC(=O)CSc2ccc(C(F)(F)F)cc2[N+](=O)[O-])c1`, 1.81%; with `CCOc1cccc(NC(=O)/C(C#N)=C\c2cccnc2)c1`, -1.75%. `COc1ccc(OCc2cccc(C(=O)O)c2)cc1`: the inhibition is -3.31%. The same measure for `O=C(COC(=O)c1ccc(Cl)c([N+](=O)[O-])c1)Nc1ccccc1OC(F)F`: 0.84%. With `O=C(c1cccc(Cl)c1)N1CCN(Cc2c[nH]c3ccccc23)CC1` the figure was 7.63%; with `Cc1ccc(CCNC(=O)CN(C)S(=O)(=O)c2ccc3c(c2)c(=O)n(C)c(=O)n3C)cc1`, 2.34%; with `O=[N+]([O-])c1cccc(CSc2cccc[n+]2[O-])c1`, 6.55%. Take `Cn1c(SCC(=O)c2ccc3c(c2)NC(=O)CO3)nc2ccccc21`: the inhibition was -5.28%.

As for `Cc1ccc(C(=O)C2CCN(CC(=O)NC3CCCCC3)CC2)cc1`, the inhibition is 1.4%. For `CCn1c2ccccc2c2nc3cc(C(=O)O)ccc3nc21`, the inhibition was 1.61%.
